Bioassay records deposited in PubChem BioAssay by several laboratories.
This is a sample that favours compounds with a hit; in the whole collection about 28% have one here.
CYP2C19 act: cytochrome P450 2C19 (human) activation. P33261. recombinant CYP2C19, luciferin-H EGE luminescence; active compounds read high; 0 = fully inhibited enzyme, 1 = untreated enzyme. activation factor at 5 µM. 96,000 tested, under 10 active. AID 1025;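 active = activation factor of at least 2 at 5 µM in the primary screen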
Target sequence (P33261 whole entry, looked up): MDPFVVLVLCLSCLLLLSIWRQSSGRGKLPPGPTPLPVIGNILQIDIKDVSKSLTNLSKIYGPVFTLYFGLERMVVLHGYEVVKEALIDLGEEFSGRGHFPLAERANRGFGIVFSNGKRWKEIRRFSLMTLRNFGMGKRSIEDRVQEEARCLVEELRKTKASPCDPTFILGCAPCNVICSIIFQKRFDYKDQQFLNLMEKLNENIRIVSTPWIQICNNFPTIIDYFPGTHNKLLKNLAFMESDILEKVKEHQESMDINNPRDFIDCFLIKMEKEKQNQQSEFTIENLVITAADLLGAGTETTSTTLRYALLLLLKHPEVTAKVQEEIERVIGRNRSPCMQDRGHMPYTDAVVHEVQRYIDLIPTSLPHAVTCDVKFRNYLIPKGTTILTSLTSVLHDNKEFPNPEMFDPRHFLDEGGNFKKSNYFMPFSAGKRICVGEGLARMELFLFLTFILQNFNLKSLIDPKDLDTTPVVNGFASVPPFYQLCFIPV
CYP2C19 inh: inhibitors of human CYP2C19; inhibition, % at 5 µM; actives 21% (n = 96,000); AID 778; P33261; CYP2C19 Supersomes, luciferin-H EGE luminescence, 30 min;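 active = CYP2C19 inhibition above a set limit at 5 µM in the primary screen, cut at about 50% in these data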
CYP2C9 inhib: inhibitors of human CYP2C9; inhibition, % at 5 µM; actives 20% (n = 96,000); CYP2C9 Supersomes, luciferin-H conversion, luminescence;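 active = blocking of liver enzyme CYP2C9 beyond about 50% at 5 µM, limit read from the data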
PLK1 PBD inh: Plk1 (human) PBD binding inhibition; Plk1 PBD phosphopeptide binding, fluorescence polarization; inhibition, %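 (tested at about 20 µM)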; actives 0.13% (n = 97,000); AID 693; in the data active = inhibition above about 34%, passing the limit was not always enough
PLK1 kinase inh: blocks human PLK1 kinase activity | inhibition, % at 10 µM | actives 0.53% (n = 97,000) | recombinant PLK1 kinase, TR-FRET peptide phosphorylation;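 active = inhibition of 50% or more in the single-concentration screen; inactive = inhibition below 50%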
CYP2C9 activ: CYP2C9 (human) activation; activation factor at 5 µM; actives 1.4% (n = 96,000); P11712; recombinant CYP2C9, luciferin-H conversion, luminescence; active compounds read high; factor 1 = untreated enzyme, 0 = blocked;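 active = activation factor of 2 or more for CYP2C9 at a 5 µM dose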
A number is an active result.

For CCCCCOc1ccc(C(=O)NC(C(=O)O)C(C)C)cc1 (stereo not given) the results were CYP2C19 act inactive, CYP2C19 inh inactive, CYP2C9 inhib inactive, PLK1 PBD inh inactive, PLK1 kinase inh inactive and CYP2C9 activ inactive.
O=C(CSc1nc2ccccc2o1)NCC(=O)c1ccccc1 was read as CYP2C19 act inactive, CYP2C19 inh 61.0, CYP2C9 inhib inactive and CYP2C9 activ inactive.
Screening Cc1cc(-n2c(SCCC#N)nnc2-c2cccnc2)ccc1Cl returned CYP2C19 act inactive, CYP2C19 inh inactive, CYP2C9 inhib inactive and CYP2C9 activ inactive.
`CSCC[C@@H](C(=O)NCc1cccs1)N1Cc2ccccc2C1=O` gave CYP2C19 act inactive, CYP2C19 inh 59, CYP2C9 inhib inactive, PLK1 PBD inh inactive, PLK1 kinase inh inactive and CYP2C9 activ inactive.
CCC(C)(C(=O)NC1CCCC1)N(C(=O)c1ccccn1)c1ccc(C)cc1 (stereo not given) was read as CYP2C19 act inactive, CYP2C19 inh inactive, CYP2C9 inhib inactive, PLK1 PBD inh inactive, PLK1 kinase inh inactive and CYP2C9 activ inactive.
`Nc1ccc(SC(F)(F)F)cc1C(=O)c1ccccc1` gave CYP2C19 act inactive, CYP2C19 inh inactive, CYP2C9 inhib inactive, PLK1 PBD inh inactive, PLK1 kinase inh inactive and CYP2C9 activ inactive.
For CCOC(=O)c1cc2sc(C)cc2n1CC(=O)N1CCc2ccccc21 the results were CYP2C19 act inactive, CYP2C19 inh inactive, CYP2C9 inhib inactive, PLK1 PBD inh inactive, PLK1 kinase inh inactive and CYP2C9 activ inactive.
`Cc1ccc(C)c(N2CCN(C(=O)CN3C(=O)c4ccccc4C3=O)CC2)c1` gave CYP2C19 act inactive, CYP2C19 inh inactive, CYP2C9 inhib inactive, PLK1 PBD inh inactive, PLK1 kinase inh inactive and CYP2C9 activ inactive.
For CCN(CC)C(=O)C(Sc1ccccc1)c1ccccc1 (stereo not given) the results were CYP2C19 act inactive, CYP2C19 inh 90, CYP2C9 inhib inactive, PLK1 PBD inh inactive, PLK1 kinase inh inactive and CYP2C9 activ inactive.
Screening CON1C(=O)CN(C(C)=O)C1c1ccc(Cl)cc1Cl (stereo not given) returned CYP2C19 act inactive, CYP2C19 inh 53.9, CYP2C9 inhib inactive, PLK1 PBD inh inactive, PLK1 kinase inh inactive and CYP2C9 activ inactive.
Cc1ccnc(NC(=O)CCCOc2cc(=O)n(C)c3ccccc23)c1 was read as CYP2C19 act inactive, CYP2C19 inh inactive, CYP2C9 inhib inactive, PLK1 PBD inh inactive, PLK1 kinase inh inactive and CYP2C9 activ inactive.
Screening COc1ccc(CCNC(=O)c2ccc(Cl)cc2Cl)cc1 returned CYP2C19 act inactive, CYP2C19 inh 89, CYP2C9 inhib inactive, PLK1 PBD inh inactive, PLK1 kinase inh inactive and CYP2C9 activ inactive.
For c1ccc(-c2csc3ncn4nnnc4c23)cc1 the results were CYP2C19 act inactive, CYP2C19 inh inactive, CYP2C9 inhib inactive, PLK1 PBD inh inactive, PLK1 kinase inh inactive and CYP2C9 activ inactive.
Screening CCC1(C)N=c2c(c(=O)n(C)c(=O)n2C)=NO1 (stereo not given) returned CYP2C19 act inactive, CYP2C19 inh inactive, CYP2C9 inhib inactive, PLK1 PBD inh inactive, PLK1 kinase inh inactive and CYP2C9 activ inactive.
Screening Cc1cccnc1NC(=O)Nc1cccs1 returned CYP2C19 act inactive, CYP2C19 inh 50.3, CYP2C9 inhib inactive, PLK1 PBD inh inactive, PLK1 kinase inh inactive and CYP2C9 activ inactive.
`O=C1CCC(c2ccccc2)N1C(=O)c1cccnc1` (stereo not given) gave PLK1 PBD inh inactive and PLK1 kinase inh inactive.
Cc1ccc(OCC(=O)N(Cc2ccc(N(C)C)cc2)C2CCS(=O)(=O)C2)cc1 (stereo not given) was read as CYP2C19 act inactive, CYP2C19 inh 54, CYP2C9 inhib 68, PLK1 PBD inh inactive, PLK1 kinase inh inactive and CYP2C9 activ inactive.
`Cc1ccc(N(CN2C(=O)NC(C)(C)C2=O)CN2C(=O)NC(C)(C)C2=O)cc1` gave CYP2C19 act inactive, CYP2C19 inh 51.3, CYP2C9 inhib inactive and CYP2C9 activ inactive.
Screening CCCn1c(N)c(N2CCCCC2)c(=O)n(CC(=O)Nc2ccccc2C)c1=O returned CYP2C19 act inactive, CYP2C19 inh inactive, CYP2C9 inhib 53, PLK1 PBD inh inactive, PLK1 kinase inh inactive and CYP2C9 activ inactive.
`CCOc1ccc2ccccc2c1C(=O)Nc1cc(=O)n(C)c(=O)n1C` gave PLK1 PBD inh inactive and PLK1 kinase inh inactive.
For N#Cc1c(NC(=O)CSc2ncn(-c3ccccc3)n2)sc2c1CCCC2 the results were CYP2C19 act inactive, CYP2C19 inh 81, CYP2C9 inhib 90, PLK1 PBD inh inactive, PLK1 kinase inh inactive and CYP2C9 activ inactive.
For O=C(O)c1ccccc1C(=O)NNc1ccc(F)cc1 the results were CYP2C19 act inactive, CYP2C19 inh inactive, CYP2C9 inhib inactive, PLK1 PBD inh inactive, PLK1 kinase inh inactive and CYP2C9 activ inactive.
CCCn1c2c(c(O)c(C(=O)Nc3ccccc3)c1=O)CCCC2 was read as CYP2C19 act inactive, CYP2C19 inh inactive, CYP2C9 inhib 76, PLK1 PBD inh inactive, PLK1 kinase inh inactive and CYP2C9 activ inactive.
COc1ccc2c(c1)C(=NO)c1cc(OC)ccc1-2 was read as CYP2C19 act inactive, CYP2C19 inh inactive, CYP2C9 inhib 96 and CYP2C9 activ inactive.
`Cc1ccc(C)n1-c1ccc(C(=O)O)cc1` gave CYP2C19 act inactive, CYP2C19 inh inactive, CYP2C9 inhib 56, PLK1 PBD inh inactive, PLK1 kinase inh inactive and CYP2C9 activ inactive.
For CCOC(=O)N1CCN(C(=S)NCCOC)CC1 the results were CYP2C19 act inactive, CYP2C19 inh inactive, CYP2C9 inhib inactive, PLK1 PBD inh inactive, PLK1 kinase inh inactive and CYP2C9 activ inactive.
For O=C(Cn1cc(C(F)(F)F)ccc1=O)N1CCN(S(=O)(=O)c2ccccc2)CC1 the results were CYP2C19 act inactive, CYP2C19 inh inactive, CYP2C9 inhib inactive, PLK1 PBD inh inactive, PLK1 kinase inh inactive and CYP2C9 activ inactive.
`O=C(NC1CCCC1)C(c1cccs1)N(C(=O)c1ccco1)c1ccc2c(c1)OCCO2` (stereo not given) gave CYP2C19 act inactive, CYP2C19 inh 80.4, CYP2C9 inhib 77.7, PLK1 PBD inh inactive, PLK1 kinase inh inactive and CYP2C9 activ inactive.
Screening COc1cc(C)c(S(=O)(=O)N2CCN(C)CC2)cc1C returned CYP2C19 act inactive, CYP2C19 inh 62, CYP2C9 inhib inactive, PLK1 PBD inh inactive, PLK1 kinase inh inactive and CYP2C9 activ inactive.
`Cc1nc2ccc(NC(=O)c3ccc(F)c(S(=O)(=O)N4CCOCC4)c3)cc2s1` gave CYP2C19 act inactive, CYP2C19 inh inactive, CYP2C9 inhib inactive, PLK1 PBD inh inactive, PLK1 kinase inh inactive and CYP2C9 activ inactive.
